Screens deposited in PubChem BioAssay by National Center for Advancing Translational Sciences (NCATS).
TDP1 block: qHTS Assay for Inhibitors of Tyrosyl-DNA Phosphodiesterase (TDP1); Tyrosyl-DNA phosphodiesterase 1 (Homo sapiens), Q9NUW8; recombinant TDP1, AlphaScreen DNA substrate cleavage; Potency, µM (titrated, usually from 130 µM), inactives show top-dose activity change, negative = inhibition, actives largely listed as inhibitors; hit rate 0.28% among 350,000; further: on the % scale 0 is the no-effect control and ±100 the full control effect; nearly all actives have a fitted effect of over 40% in size
Target sequence (Q9NUW8 whole entry, looked up): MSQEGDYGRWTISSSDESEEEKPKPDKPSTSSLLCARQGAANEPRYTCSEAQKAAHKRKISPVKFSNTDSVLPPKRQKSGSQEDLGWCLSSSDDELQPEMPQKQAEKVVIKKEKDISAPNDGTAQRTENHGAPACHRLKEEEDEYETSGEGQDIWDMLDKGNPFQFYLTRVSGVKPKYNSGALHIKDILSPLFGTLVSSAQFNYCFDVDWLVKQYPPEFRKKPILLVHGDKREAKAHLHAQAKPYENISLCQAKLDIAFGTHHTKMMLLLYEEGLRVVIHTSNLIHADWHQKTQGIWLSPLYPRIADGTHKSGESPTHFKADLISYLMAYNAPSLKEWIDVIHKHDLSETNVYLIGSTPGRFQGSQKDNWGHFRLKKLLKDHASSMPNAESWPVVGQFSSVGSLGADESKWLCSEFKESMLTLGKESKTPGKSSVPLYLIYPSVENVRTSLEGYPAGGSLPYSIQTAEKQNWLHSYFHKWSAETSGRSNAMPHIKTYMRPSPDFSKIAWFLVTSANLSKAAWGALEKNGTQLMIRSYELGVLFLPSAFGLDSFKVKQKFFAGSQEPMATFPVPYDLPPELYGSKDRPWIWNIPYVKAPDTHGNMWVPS
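AlphaScreen read-out: signal falls as enzyme removes the 3' tyrosine-FITC from a 5'-biotinylated DNA oligo (15 nM, 5 min, RT). Enzyme was E. coli-made recombinant Tdp1 at 1 nM, exposed to compound for 15 min beforehand; beads 10 ug/ml, 10 min.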
BAZ2B inh: qHTS Assay for Inhibitors of BAZ2B; Bromodomain adjacent to zinc finger domain protein 2B (Homo sapiens), Q9UIF8; Potency, µM (doses to about 114 µM), inactives show top-dose activity change, negative = inhibition, usual class: inhibitors; AlphaScreen BAZ2B-H3K14Ac peptide displacement; hit rate 4.4% among 360,000; further: on the % scale 0 is the no-effect control and ±100 the full control effect; nearly all actives have a fitted effect of over 60% in size
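Compounds, titrated to a top concentration of 110 uM, were incubated 30 min at room temperature with preformed BAZ2B/acetyl-K14 H3 peptide complex (50 nM each). Proximity signal was measured by AlphaScreen after 20 min with beads.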
JMJD2A Tudor: qHTS Assay for Inhibitors of JMJD2A-Tudor Domain; Lysine-specific demethylase 4A (Homo sapiens), O75164; AlphaScreen JMJD2A-Tudor / H3K4me3 peptide binding; Potency, µM (top dose mostly 114 µM), inactives show top-dose activity change, negative = inhibition, usual class: inhibitors; hit rate 4.4% among 390,000; AID 504339, 2011; further: on the % scale 0 is the no-effect control and ±100 the full control effect; nearly all actives have a fitted effect of over 50% in size
Sfp inh: qHTS Assay for Inhibitors of Bacillus subtilis Sfp phosphopantetheinyl transferase (PPTase) | 4'-phosphopantetheinyl transferase ffp (Bacillus subtilis), Q9F4F7 | Biochemical Sfp PPTase activity, qHTS | Potency, µM, for inactives: largest response in the series, negative = inhibition, actives largely listed as inhibitors | hit rate 3.5% among 310,000 | AID 1490, 2009;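 further: the enzyme is Sfp with the accession as filed and its product quenches rhodamine fluorescence; 0% = enzyme reaction without inhibitor and -100% = no enzyme wells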
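After 15 min at room temperature with compound, 15 nM Sfp received 5 uM rhodamine-CoA plus 12.5 uM BHQ-2-ybbR (50 mM Hepes pH 7.6, 10 mM MgCl2). Rate came from the fluorescence difference over 30 min, ex 525/em 598 nm.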
HP1b binding inh: HTS for Inhibitors of HP1-beta Chromodomain Interactions with Methylated Histone Tails | hit rate 0.56% among 390,000 | Potency, µM (series often up to 114 µM), for inactives: top-dose activity change, negative = inhibition, hits mostly inhibitors | AlphaScreen HP1-beta / biotin-H3K9me3 peptide binding; further: nearly all actives have a fitted effect of over 70% in size
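HP1-beta protein (50 nM final) preincubated 30 min at room temperature with biotinylated H3(1-18)K9me3 peptide (50 nM) in PBS pH 7.4, 0.01% Tween-20, then compound added for 30 min. AlphaScreen streptavidin donor/nickel chelate acceptor beads (10 ug/mL final), 30 min dark, luminescence read.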
G9a block: qHTS Assay for Inhibitors of Histone Lysine Methyltransferase G9a; Histone-lysine N-methyltransferase EHMT2 (Homo sapiens), Q96KQ7; G9a H3K9 monomethylation, AlphaScreen, 2 h; Potency, µM (doses to about 102 µM), without a hit: at the highest dose activity, negative = inhibition, most hits filed as inhibitors; hit rate 8.8% among 350,000; AID 504332, 2011; further: on the % scale 0 is the no-effect control and ±100 the full control effect; nearly all actives have a fitted effect of over 75% in size
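AlphaScreen detection with an anti-monomethyl H3K9 antibody quantified product after a 2 h room-temperature reaction containing 500 nM biotinylated H3K9 peptide, 20 µM SAM and 20 nM enzyme, which had been preincubated 15 min with compound.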
* = called active by the depositor; u = inconclusive; x = no result given; [ ] = dose if it differs, or a comment. Compounds with a hit are over-represented: about 12% of the library has one in this group of screens. The call rests on the fitted dose curve; in most records, active means well fitted curve in the direction sought with a large enough effect; inconclusive means small, poorly fitted or top-dose-only effect, or another doubt; inactive means no such curve, though single readings can be large; an effect the other way counts as inactive or inconclusive. Potency means the concentration at half of the fitted maximal effect.

SMILES | TDP1 block | BAZ2B inh | JMJD2A Tudor | Sfp inh | HP1b binding inh | G9a block
Cc1ccc(/C=N/NC(=O)c2ccccn2)o1 | 1% | -2% | -13% | 56µM* | 36% | u
Cc1ccc(C(=O)N/N=C/c2nc3ccccc3n2C)cc1 | -9% | u | 63µM* | -26% | 47% | 33%[12.7 µM]
O=[N+]([O-])c1ccc(NC(=S)N2CCc3ccccc32)cc1 | 9% | u | u | -1% | -16% | 35µM*
Cc1ccnc(Nc2nc(-c3ccc(O)c(O)c3)cs2)c1 | 13% | 40µM* | 56µM* | 50µM* | u | 28µM*
CCn1cc(C(=O)NCCCN(C)C)c(=O)c2cc(F)c(N3CCN(C)CC3)cc21 | 0% | 2% | -8% | 20% | 30% | 35µM*
C=C(C)CSc1nc2c(cc1C#N)CCC2 | -1% | u | 54% | -3% | 161% | 124%
NS(=O)(=O)c1ccc(NC(=O)c2cc(Cl)sc2Cl)cc1 | 2% | -14% | 0% | 18% | 15% | 38%
CCOc1ccc(NC(=O)Cn2sc3nc(C)cc(C)c3c2=O)cc1 | 0% | -37% | 0.89µM* | 2.8µM* | 5.6µM* | 0.28µM*
Cc1c(Cl)cccc1Nc1nn2c(=O)c3ccccc3nc2s1 | -9% | 0% | -22% | x | 4% | 4%[59 µM]
Cc1ccc(Nc2nc(N)nc(CN3CCc4ccccc4C3)n2)cc1 | 7% | u | u | 12% | 2% | -31%
COc1cccc(-n2c(SCC(=O)Nc3cc(C)ccc3C)nc3c(oc4ccccc43)c2=O)c1 | 4% | 4% | -23% | x | 7% | -4%[59 µM]
O=[N+]([O-])c1cccc(S(=O)(=O)Nc2cccc(-c3ccc(N4CCOCC4)nn3)c2)c1 | -6%[0.505 µM] | -9% | -16% | x | 11% | 10µM*
C=CCNC(=S)N1CCN(CCN=CC2=C(O)CC(c3cccs3)CC2=O)CC1 (stereo not given) | 6% | 34% | -7% | 17% | 19% | 1%
NS(=O)(=O)c1ccc(NC(=S)NCc2ccccc2)cc1 | -1% | 0% | -22% | 56µM* | u | 11µM*
Cc1ccc(NC(=S)NNC(=S)Nc2ccc(C)cc2C)cc1 | -6% | -19% | u | 13µM* | u | -28%
COc1ccc(-c2ccc3ncnc(NCc4cccs4)c3c2)cc1 | x | x | -21% | x | x | x
O=S(=O)(NCCc1csc2nc(-c3ccc(F)cc3)nn12)c1ccc2c(c1)OCCO2 | 3% | -2% | -6% | x | 27% | u
CC1C(=NO)C(C)C(c2ccc(N(C)C)cc2)NC1c1ccc(N(C)C)cc1 (stereo not given) | 16% | 40µM* | -8% | -29% | 29% | -5%[0.0925 µM]
CCSc1nnc(NC(=O)CSc2nnc(Cc3cccn3C)n2CCc2ccccc2)s1 | 10% | u | -16% | -10% | 29% | 3%[12.7 µM]
O=C(NCCO)c1c(O)c2cccc3c2n(c1=O)CC3 | 2% | -35% | 56µM* | -7% | 17% | u
Cc1nn(CC(=O)c2cccc(Cl)c2)c(C)c1[N+](=O)[O-] | 2% | -9% | -10% | 11% | 22% | -1%
COc1ccccc1CNC(=O)c1cc2cc3ccc(Cl)cc3nc2o1 | 5% | x | -15% | x | 1% | -23%[59 µM]
COc1cccc(OC)c1OCCCCc1c(C)n[nH]c1C | 2% | -34% | -12% | -9% | 9% | u
CCOc1ccc(-c2nnc(SCC(=O)N(CC)c3cccc(C)c3)o2)cc1 | 9% | -11% | -7% | x | 23% | -35%[59 µM]
COc1ccc(OCc2nn3c(Cn4cnc5ccccc54)nnc3s2)cc1 | 1% | 4% | -33% | 25µM* | u | 5.6µM*
SMILES | TDP1 block | BAZ2B inh | JMJD2A Tudor | Sfp inh | HP1b binding inh | G9a block
Cc1ccc(NC(=O)CCNC(=O)c2ccccc2Cl)cc1S(=O)(=O)N1CCOCC1 | 0% | 1% | -5% | x | 29% | -1%[59 µM]
CCOc1ccccc1CN(CCc1ccc2c(c1)OCO2)Cc1cc(OC)c(OC)cc1OC | x | 45µM* | 5.6µM* | x | u | 0.71µM*
CCN1CCN(c2cc(C)c3cc(NC(=O)c4ccncc4)ccc3n2)CC1 | 1% | 4% | -32% | -4% | -6% | u
COc1ccc(NC(=O)CN(C)C(=O)c2cccc(-n3cccc3)c2)cc1 | 2.5µM* | 11µM* | 22µM* | x | 25µM* | 45µM*
O=C(NCC(c1ccco1)N1CCCC1)c1ccc(S(=O)(=O)Nc2ccccc2F)cc1 (stereo not given) | 0% | -26% | -8% | x | 24% | u
CCn1c(-c2cc(-c3ccc(C)c(C)c3)nc3ccccc23)n[nH]c1=S | 12% | u | x | -20% | x | 40µM*
Cc1ccc2nc(N(CCCN(C)C)C(=O)c3ccc(Br)s3)sc2c1 | -2% | -33% | -18% | -1% | 13% | u
C#CCSc1nc2ccccc2c(=O)n1CC=C | -4% | x | 17%[57.1 µM] | x | 20%[57 µM] | x
COc1ccc(OC)c(C(=O)/C=C/c2cccnc2)c1 | 15% | -40% | -8% | -28% | 35% | 50µM*
CCn1c(-c2cc3c(C(F)(F)F)nn(C)c3s2)n[nH]c1=S | 8% | -4% | 8.9µM* | 71µM* | -17% | 5.6µM*
C(=C\c1ccccc1)/C=N/Nc1nc2ccccc2[nH]1 | 11% | -35% | u | 14µM* | 21% | u
COc1cccc(-c2ccc3ncnc(N4CCOCC4)c3c2)c1 | x | x | x | 1% | x | 7%[0.501 µM]
Clc1ccc(-c2nc(C3CCCCC3)no2)cc1 | 4% | -5% | 12% | 14% | 30% | 16%
CCn1c(SCC(=O)NCCOC)nc2sc(C)c(C)c2c1=O | 2% | -1% | x | 45µM* | x | -3%[12.7 µM]
